Results on 22 molecules are retold here after PubChem BioAssay (EPA / NIEHS).

Active and inactive are the calls of the source. The calls were made as follows: active = hit-call score of the fitted dose curve at least 0.9, where 1 is the maximum; inactive = score below 0.9.

Assay [1] in a line: ATG_GLI_CIS: Attagene CIS-FACTORIAL HepG2 Assay for human Zinc Finger Protein GLI1 (AID 2282945). Conditions: HepG2, Attagene cis-factorial reporter mRNA, GLI element; actives raise or lower the signal. The method, boiled down: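 Transiently transfected HepG2 cells report endogenous transcription factor activity via cis-element-driven reporter units. After 24 h compound exposure, reporter mRNA was measured by RT-PCR with capillary electrophoresis; bidirectional fitting against DMSO baseline.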

Assay [2] addresses Bile acid receptor (Homo sapiens) (UniProt Q96RI1). The assay is described as follows: ATG_IR1_CIS: Attagene CIS-FACTORIAL HepG2 Assay for human Nuclear Receptor Subfamily 1 Group H Member 4 (NR1H4), IR1 submotif (AID 2282946). The settings on record: IR1 reporter transcription, actives raise or lower the signal. In short, it runs like this: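 Fluorescence of capillary-separated, HpaI-digested RT-PCR reporter products gave IR1-element mRNA induction in HepG2 cells 24 h after dosing. Endogenous transcription factors drove the cis-regulated reporters; activity was fitted bidirectionally against DMSO.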

A short description of assay [3]: ATG_GRE_CIS: Attagene CIS-FACTORIAL HepG2 Assay for human Glucocorticoid Response Elements (GRE) (AID 2282947). The settings on record: HepG2 GRE cis-reporter, Attagene multiplex mRNA; actives raise or lower the signal. In short, it runs like this: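 Read-out: fluorescent reporter-transcript fragments separated by capillary electrophoresis after RT-PCR. Transiently transfected HepG2 cells carrying cis-element-driven reporter units were dosed for 24 h; gain or loss of signal fitted against DMSO control.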

Assay [4] is described as follows: ATG_ISRE_CIS: Attagene CIS-FACTORIAL HepG2 Assay for human Interferon Regulatory Factor 1 (IRF1) binding to an Interferon-Stimulated Response Element (ISRE) (AID 2282948). The settings on record: HepG2 ISRE cis-reporter (Attagene), mRNA transcription readout; actives raise or lower the signal. The method, boiled down:
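Multiplexed mRNA reporter readout in human liver HepG2 cells: cis-element-driven reporters transfected, compound added for 24 h, transcripts amplified, fluorescently labelled and sized by capillary electrophoresis; curve fitting bidirectional against DMSO.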

The nature of assay [5]: ATG_M_32_CIS: Attagene CIS-FACTORIAL HepG2 Assay for M32 Transcription Factor (Internal Marker) (AID 2282949).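 Also: background control marker of the multiplexed CIS panel rather than a real target.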 Conditions: HepG2 Attagene cis-factorial M32 reporter, mRNA; actives raise or lower the signal. The method, boiled down: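 Using DMSO as baseline, bidirectional curve fits were applied to reporter mRNA signals. These came from transiently transfected HepG2 cells exposed for 24 h, with RNA analysed by RT-PCR, FAM primer extension, HpaI digestion and CE.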

The nature of assay [6]: ATG_M_06_CIS: Attagene CIS-FACTORIAL HepG2 Assay for M06 Transcription Factor (Internal Marker) (AID 2282950). Conditions: HepG2 Attagene CIS-FACTORIAL M06 internal marker reporter; actives raise or lower the signal. The method, boiled down:
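Measured 24 h post-dosing in transiently transfected HepG2 cells, this internal-marker endpoint reports reporter mRNA via RT-PCR with fluorescent primer extension and capillary electrophoresis. DMSO served as negative control and baseline for bidirectional fitting.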

Assay [7] deals with Hepatocyte nuclear factor 6 (Homo sapiens) (UniProt Q9UBC0). The assay is described as follows: ATG_HNF6_CIS: Attagene CIS-FACTORIAL HepG2 Assay for human Hepatocyte Nuclear Factor 6 (HNF6) (AID 2282952). Conditions: HepG2 Attagene cis-factorial HNF6 reporter transcription; actives raise or lower the signal. In short, it runs like this: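 Twenty-four-hour chemical treatment of reporter-transfected HepG2 cells precedes RNA isolation, DNase-treated reverse transcription and PCR of reporter sequences. Labelled fragments are sized by capillary electrophoresis and fitted bidirectionally versus DMSO.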

Assay [8] concerns the target Heat shock factor protein 1 (Homo sapiens) (UniProt Q00613). The assay is described as follows: ATG_HSE_CIS: Attagene CIS-FACTORIAL HepG2 Assay for human Heat Shock Transcription Factor 1 (HSE) (AID 2282953). Conditions: HepG2 HSE cis-reporter, Attagene RNA transcription; actives raise or lower the signal. In short, it runs like this:
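Reporter mRNA induction in HepG2 is measured 24 h after dosing, using transiently transfected multiplexed cis-regulated reporter units. Signal comes from capillary electrophoresis of labelled RT-PCR products, with DMSO as negative control.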

Assay [9] in a line: ATG_MRE_CIS: Attagene CIS-FACTORIAL HepG2 Assay for human Metal Responsive Element (MRE) (AID 2282954). Conditions: HepG2 MRE cis-reporter transcription, Attagene multiplex; actives raise or lower the signal. In short, it runs like this: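 RT-PCR/capillary electrophoresis readout of reporter mRNA, 24 h post-dosing, in HepG2 cells transfected with multiplexed cis-regulated reporter constructs. Gain or loss of signal fitted bidirectionally against DMSO baseline.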

Assay [10] has as its target Hypoxia-inducible factor 1-alpha (Homo sapiens) (UniProt Q16665). The assay is described as follows: ATG_HIF1a_CIS: Attagene CIS-FACTORIAL HepG2 Assay for human Hypoxia Inducible Factor 1 (HIF1A) (AID 2282951). Conditions: HepG2 Attagene cis-factorial HIF1a reporter transcription; actives raise or lower the signal. In short, it runs like this: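 Transient MRTU transfection of human HepG2 liver cells, 24 h compound treatment, then total RNA isolation, oligo(dT) reverse transcription, PCR amplification, fluorescent labelling and capillary electrophoresis of reporter fragments. Gain or loss relative to DMSO.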

Bile acid receptor (Homo sapiens), sequence (Q96RI1 whole entry, looked up): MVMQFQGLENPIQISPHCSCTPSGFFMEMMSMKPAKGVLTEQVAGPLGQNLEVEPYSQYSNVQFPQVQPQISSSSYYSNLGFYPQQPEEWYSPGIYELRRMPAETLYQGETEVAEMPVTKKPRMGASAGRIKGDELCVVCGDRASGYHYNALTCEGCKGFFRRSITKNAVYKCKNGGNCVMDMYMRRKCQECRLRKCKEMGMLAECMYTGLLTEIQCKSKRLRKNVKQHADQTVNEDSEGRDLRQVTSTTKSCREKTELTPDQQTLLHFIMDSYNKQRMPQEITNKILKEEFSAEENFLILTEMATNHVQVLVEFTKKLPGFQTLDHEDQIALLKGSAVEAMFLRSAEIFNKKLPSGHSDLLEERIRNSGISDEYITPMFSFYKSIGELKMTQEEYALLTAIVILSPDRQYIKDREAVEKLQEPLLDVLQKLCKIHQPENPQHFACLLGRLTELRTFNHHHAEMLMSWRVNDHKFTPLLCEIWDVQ
Heat shock factor protein 1 (Homo sapiens), sequence (Q00613 whole entry, looked up): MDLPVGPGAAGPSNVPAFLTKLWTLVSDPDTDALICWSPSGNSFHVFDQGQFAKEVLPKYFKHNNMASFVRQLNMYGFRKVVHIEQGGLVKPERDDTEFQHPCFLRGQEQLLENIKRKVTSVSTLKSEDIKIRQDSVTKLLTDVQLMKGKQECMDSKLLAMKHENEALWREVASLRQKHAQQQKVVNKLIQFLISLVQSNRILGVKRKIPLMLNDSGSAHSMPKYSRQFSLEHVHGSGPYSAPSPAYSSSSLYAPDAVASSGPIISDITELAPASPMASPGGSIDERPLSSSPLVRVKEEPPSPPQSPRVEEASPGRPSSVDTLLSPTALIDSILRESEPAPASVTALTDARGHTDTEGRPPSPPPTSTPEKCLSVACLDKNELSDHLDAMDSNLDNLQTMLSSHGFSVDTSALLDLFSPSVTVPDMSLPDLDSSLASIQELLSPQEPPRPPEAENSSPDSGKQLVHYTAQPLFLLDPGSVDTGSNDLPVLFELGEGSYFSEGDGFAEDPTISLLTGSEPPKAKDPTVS
Hypoxia-inducible factor 1-alpha (Homo sapiens), sequence (Q16665 whole entry, looked up, the tested form may be a part): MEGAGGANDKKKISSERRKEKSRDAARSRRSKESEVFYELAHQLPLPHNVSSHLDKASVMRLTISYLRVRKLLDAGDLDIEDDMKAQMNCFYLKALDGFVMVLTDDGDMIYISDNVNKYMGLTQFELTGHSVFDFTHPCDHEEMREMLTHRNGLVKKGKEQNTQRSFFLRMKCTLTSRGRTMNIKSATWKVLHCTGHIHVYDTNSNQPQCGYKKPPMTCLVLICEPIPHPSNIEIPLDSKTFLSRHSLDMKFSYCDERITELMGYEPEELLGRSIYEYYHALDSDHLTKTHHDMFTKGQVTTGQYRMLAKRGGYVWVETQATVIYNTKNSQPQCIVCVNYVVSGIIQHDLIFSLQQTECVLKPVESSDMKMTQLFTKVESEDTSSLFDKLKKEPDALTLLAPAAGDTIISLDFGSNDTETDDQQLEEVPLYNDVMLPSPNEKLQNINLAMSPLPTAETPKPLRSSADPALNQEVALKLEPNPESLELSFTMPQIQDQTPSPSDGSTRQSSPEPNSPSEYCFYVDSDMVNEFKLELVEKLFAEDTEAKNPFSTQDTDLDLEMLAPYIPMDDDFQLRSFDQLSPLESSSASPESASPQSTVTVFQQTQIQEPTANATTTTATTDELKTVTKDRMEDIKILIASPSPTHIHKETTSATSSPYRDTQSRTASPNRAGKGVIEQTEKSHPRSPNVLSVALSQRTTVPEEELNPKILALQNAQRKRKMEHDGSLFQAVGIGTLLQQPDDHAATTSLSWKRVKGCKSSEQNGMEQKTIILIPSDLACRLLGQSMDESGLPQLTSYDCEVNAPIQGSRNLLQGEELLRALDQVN
Hepatocyte nuclear factor 6 (Homo sapiens), sequence (Q9UBC0 whole entry, looked up, the tested form may be a part): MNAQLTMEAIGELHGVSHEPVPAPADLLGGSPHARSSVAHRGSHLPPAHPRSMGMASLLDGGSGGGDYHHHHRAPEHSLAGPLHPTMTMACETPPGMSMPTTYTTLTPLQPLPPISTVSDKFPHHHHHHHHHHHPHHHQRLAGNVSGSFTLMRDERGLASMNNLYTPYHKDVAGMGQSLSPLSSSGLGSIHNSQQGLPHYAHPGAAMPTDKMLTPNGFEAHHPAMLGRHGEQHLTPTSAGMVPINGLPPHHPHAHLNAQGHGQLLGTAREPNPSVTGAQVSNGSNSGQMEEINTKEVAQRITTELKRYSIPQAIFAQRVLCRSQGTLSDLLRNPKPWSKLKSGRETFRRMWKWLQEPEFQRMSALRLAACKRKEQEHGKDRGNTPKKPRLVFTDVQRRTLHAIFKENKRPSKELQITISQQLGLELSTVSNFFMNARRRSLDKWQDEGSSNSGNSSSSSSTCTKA

Turning to `NC(=O)C(F)(F)C(F)(F)C(F)(F)F`, the call in [1], in assay [2], in [3], in [4], in assay [5] and in assay [6] was inactive. In addition, the molecule was classed as inactive in assay [7], in [8] and in assay [9].
Consider `COC(=O)c1ccc(C=O)cc1`, for which the molecule was classed as inactive in assay [1], in assay [2], in assay [3], in [4], in assay [5] and in assay [6]. The result in [7] and in assay [9] was inactive.
On to `CCCCCCCCCCCCC[N+](C)(C)Cc1ccccc1`, for which the molecule was called inactive in assay [1], in [2], in [4], in [5], in assay [6] and in [10]. Also, the result in [7], in [8] and in assay [9] was inactive.
Regarding `O=C(O)C(F)(F)C(F)(F)C(F)(F)C(=O)O`, the result in assay [1], in assay [2], in [3], in assay [4], in assay [5] and in [6] was inactive. In addition, the molecule was called inactive in assay [7] and in assay [9].
What is called AC50 is the concentration giving half of the maximal activity seen. Turning to `C=CC(=O)OCC(F)(F)C(F)(F)C(F)(F)COC(=O)C=C`, the molecule was called inactive in assay [1], in assay [2], in [3], in [5], in assay [6] and in assay [10]. Moreover, the call in assay [7] was inactive. Also, the AC50 was 35.9 µM (active) in [4] and 33.2 µM (active) in [9].
Turning to `OCC(O)CC(F)(F)C(F)(F)C(F)(F)C(F)(F)F` (stereo unspecified), the call in assay [1], in assay [2], in [3], in assay [4], in assay [5] and in assay [6] was inactive. Also, the call in [7], in assay [8] and in assay [9] was inactive.
For the molecule `O=c1[nH]cccc1O`, the molecule was classed as inactive in [1], in assay [2], in assay [3], in [4], in assay [5] and in [6]. The outcome in assay [10], in assay [7] and in assay [9] was inactive.
Take `CC(C)(C)c1cc(Cc2cc(C(C)(C)C)c(O)c(C(C)(C)C)c2)cc(C(C)(C)C)c1O`: the molecule was called inactive in assay [1], in assay [2], in assay [3], in assay [4], in [5] and in [6]. The outcome in [10], in assay [7] and in assay [9] was inactive.
For `O=c1cccc[nH]1`, the outcome in assay [1], in assay [2], in assay [3], in [4], in assay [5] and in assay [6] was inactive. The molecule was classed as inactive in [7] and in assay [9].
In the case of `CC(C)=CCCC(C)O` (stereo unspecified), the result in assay [1], in assay [2], in [3], in [4], in assay [5] and in assay [6] was inactive. In addition, the result in [7] and in assay [9] was inactive.
As to `Cc1cc(O)c(C(C)(C)C)cc1C(C)(C)C`, the molecule was classed as inactive in assay [1], in assay [3], in assay [5], in [6], in assay [7] and in assay [8]. In addition, the AC50 in [2] is 2.87 µM (active); in assay [4] it was 17.2 µM (active); in assay [9], 18 µM (active).
In the case of `CCOC(=O)CCC(C)=O`, the call in assay [1], in assay [2], in assay [3], in [4], in [5] and in [6] was inactive. Further, the molecule was called inactive in assay [10], in assay [7] and in assay [9].
For `O=C=NCc1cccc(CN=C=O)c1`, the result in assay [1], in assay [2], in assay [3], in [4], in assay [5] and in assay [6] was inactive. The result in assay [7] and in assay [9] was inactive.
Regarding `CC1=CCC2C(=O)OC(=O)C2C1` (stereo unspecified), the outcome in assay [1], in assay [2], in [4], in assay [5], in assay [6] and in [10] was inactive. For the same molecule, the molecule was called inactive in assay [7] and in assay [9].
As for `Cc1cccc(C)n1`, the molecule was called inactive in [1], in assay [2], in assay [4], in assay [5], in assay [6] and in assay [10]. For the same molecule, the molecule was classed as inactive in assay [7], in assay [8] and in assay [9].
As for `CCN(CC)c1ccc(C=O)c(O)c1`, the molecule was called inactive in assay [1], in assay [2], in assay [5], in assay [6], in [7] and in assay [8]. The figures for the AC50 in [4] and in assay [9] were 75.4 µM (active) and 52.2 µM (active), respectively.
Regarding `OCCCCC(F)(F)C(F)(F)C(F)(F)C(F)(F)F`, the outcome in [1], in assay [2], in assay [4], in assay [5], in assay [6] and in assay [10] was inactive. The call in [7], in assay [8] and in [9] was inactive.
In the case of `NCC(F)(F)C(F)(F)C(F)(F)C(F)(F)C(F)(F)C(F)(F)F`, the result in [1], in assay [2], in [4], in [5], in [6] and in [10] was inactive. In addition, the call in assay [7] and in assay [9] was inactive.
As for `OC(O)C(F)(F)C(F)(F)F`, the molecule was called inactive in [1], in assay [2], in assay [5], in [6], in assay [7] and in assay [8]. Further, in assay [9], the outcome was inactive. Besides, in assay [4], the AC50 is 108 µM (active).
For `CCN=C1C=CC(=C(c2ccc(N(CC)CC)cc2)c2ccc(N(CC)CC)cc2)c2ccccc21`, the AC50 in [1] was 5.55 µM (active); in [2], 0.911 µM (active); in assay [4] it was 0.916 µM (active); in [10], 1.1 µM (active); in assay [8], 1.01 µM (active); in assay [9], 1.03 µM (active). The outcome in assay [5], in assay [6] and in assay [7] was inactive.
Turning to `Oc1ccc2c(c1)CCC2`, the molecule was called inactive in assay [1], in assay [2], in [4], in [5], in assay [6] and in assay [7]. For the same molecule, in assay [9], the outcome was inactive.
On to `CCCCCCCCCCCC(=O)Cl`, for which the call in assay [1], in assay [2], in assay [4], in assay [5], in assay [6] and in assay [7] was inactive. The call in assay [8] and in [9] was inactive.
